Test in all cases: NCI-60 one-dose screen, 48 h (100 = growth as untreated, 0 = no growth, -100 = all killed)
The test system of assay [1] is NCI-H23 lung. The conditions noted are these: 10 µM unless noted.
The subject of assay [2] is NCI-H226 lung. As to conditions: 10 µM unless noted.
The subject of assay [3] is NCI-H322M lung. The conditions noted are these: 10 µM unless noted.
For assay [4], the system named is HOP-62 NSCLC. The conditions noted are these: 10 µM unless noted.
For assay [5], the system named is NCI-H460 lung. As to conditions: 10 µM unless noted.
The subject of assay [6] is HOP-92 NSCLC. The conditions noted are these: 10 µM.
Assay [7] relates to NCI-H522 lung. The conditions noted are these: 10 µM unless noted.
The subject of assay [8] is A549/ATCC NSCLC. As to conditions: 10 µM unless noted.
The test system of assay [9] is 786-0 renal. As to conditions: 10 µM unless noted.
The subject of assay [10] is COLO 205 colon. As to conditions: 10 µM unless noted.
Assay [11] deals with DU-145 prostate. As to conditions: 10 µM unless noted.
The test system of assay [12] is K-562 leukemia. The conditions noted are these: 10 µM unless noted.
The test system of assay [13] is MALME-3M melanoma. As to conditions: 10 µM unless noted.
Assay [14] concerns MDA-MB-231 breast. The conditions noted are these: 10 µM unless noted.
Assay [15] has as its system SF-268 CNS. The conditions noted are these: 10 µM unless noted.
Assay [16] concerns SF-295 CNS. As to conditions: 10 µM unless noted.
In assay [17] the test system is SF-539 CNS. As to conditions: 10 µM unless noted.
The subject of assay [18] is UACC-257 melanoma. As to conditions: 10 µM unless noted.
The test system of assay [19] is RXF 393 renal. The conditions noted are these: 10 µM unless noted.

Compounds without any hit were thinned out: in the full panel of roughly 83,000, 20% have a hit.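 Activity criterion: percent growth below 10, measured after cells in 96-well plates were exposed to a single compound concentration for 48 hours.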 Values without a mark were called inactive. The source made the active and inactive calls.

Take `N#Cc1cccc(NC(=O)c2cc(-c3ccc(F)cc3F)ccc2O)c1`: the growth was 2.72% (active) in assay [1]; 12% in assay [2]; 10.8% in assay [3]; 20.9% in assay [4]; 5.69% (active) in assay [5]; -24.7% (active) in assay [6]. In addition, the growth in assay [7] is 1.9% (active); in assay [8], 11.3%; in assay [9], 13.2%; in assay [10] it was 95.2%; in [11], 20.9%; in assay [12] it was 11.8%. The growth in assay [13] was -9.34% (active); in assay [14] it was 6.64% (active); in [15], 18.7%; in assay [16], -16.9% (active); in [17], 15.1%; in assay [18] it was -6.12% (active).

With `C=C(C=O)[C@@H]1CC[C@]2(C)[C@H](C(=O)C=C3[C@H]4C[C@](C)(C(=O)OC)CC[C@]4(C)CC[C@]32C)[C@@]1(C)CCC#N`, the growth in assay [1] was 4.93% (active); in [2], -53.6% (active); in [3], 109%; in assay [4], 41.2%; in [5] it was 32.4%; in assay [6] it was -35.2% (active). The growth in [7] is 52.5%; in assay [8] it was 104%; in assay [9], 13.6%; in assay [10], 86.4%; in [11], 6.32% (active); in assay [12], 5.75% (active). For the same compound, the growth is -49.8% (active) in assay [13]; -19% (active) in assay [14]; 32% in [15]; 28.4% in assay [16]; -29.1% (active) in [17]; -13.6% (active) in [18].

As for `COc1cc(C2N=C(NNc3ccccc3)NC(C)=C2C(C)=O)ccc1O` (centres undefined), the growth in assay [1] was 96.7%; in assay [2], 86.5%; in assay [3] it was 88.1%; in assay [4] it was 82%; in assay [5], 106%; in [6], 90.4%. Moreover, the growth in [7] was 78.5%; in [8], 95.5%; in [9] it was 102%; in assay [10] it was 113%; in assay [11] it was 108%; in assay [12] it was 66.8%. In addition, the growth is 106% in assay [13]; 76.8% in assay [14]; 86.3% in assay [15]; 101% in assay [16]; 98.7% in assay [17]; 110% in assay [18].

In the case of `N=c1c2cc(-c3ccccc3)oc2ncn1/N=C/c1ccc(Br)cc1`, the growth in [1] was 102%; in [2], 71.3%; in assay [3] it was 78.1%; in [4], 73.7%; in assay [5] it was 15.8%; in assay [6], 105%. Also, the growth was 91.8% in assay [7]; 44.2% in assay [8]; 59.2% in assay [9]; 50.9% in assay [11]; 80% in assay [12]; 16.3% in assay [13]. The growth in [14] is 93.4%; in [19], 86.6%; in [15], 68.9%; in [16] it was 84.2%; in assay [17] it was 74.2%; in assay [18], 89.8%.

In the case of `CN1CCN(c2ccc(/C=N/Nc3nc4ccccc4c(=O)n3-c3ccccc3)cc2)CC1`, the growth in assay [1] is 103%; in [2] it was 101%; in assay [3] it was 103%; in assay [4], 96.2%; in [5], 109%; in [6], 102%. The growth in assay [7] was 93%; in [8], 103%; in assay [9], 91.6%; in [10] it was 103%; in [11], 109%; in assay [12], 103%. Also, the growth in assay [13] is 102%; in assay [14] it was 105%; in assay [15], 90.7%; in [16], 101%; in assay [17] it was 101%; in [18], 114%.

Take `O=C(NCCN1CCCC1)c1ccc(-c2nc3ccc4[nH]ncc4c3c3c2CCCC3)cc1`: the growth in assay [1] was -14.8% (active); in assay [2], 13.6%; in assay [3] it was 3.73% (active); in [4], 15.8%; in assay [5], -5.93% (active); in assay [6] it was -15.4% (active). Further, the growth was -29.2% (active) in assay [7]; 6.08% (active) in [8]; 6.43% (active) in assay [9]; -14.8% (active) in assay [10]; 6.08% (active) in assay [11]; 0.479% (active) in assay [12]. The growth was -2.3% (active) in assay [13]; -2.53% (active) in [14]; -11.3% (active) in assay [15]; 3.28% (active) in [16]; -63.2% (active) in assay [17]; 23.8% in assay [18].

For the compound `COc1ccc(C(=O)c2c(N)c(C#N)cn2-c2ccccc2OC)cc1`, the growth in [1] was 32.8%; in assay [2], 60.5%; in assay [3], 75.2%; in assay [4], 56.3%; in [5], 17.4%; in assay [6], 52.5%. For the same compound, the growth in assay [7] is -1.29% (active); in assay [8], 53.4%; in assay [9], 43.7%; in [10], 38.5%; in [11] it was 52.4%; in [12], 13.3%. In addition, the growth in assay [13] is 42%; in assay [14], 48.6%; in assay [15] it was 44.1%; in [16], 8.45% (active); in assay [17] it was 12.4%; in assay [18], 66.9%.

Take `C=CCn1c(SCC(=O)Nc2ccc(C(=O)/C=C/c3ccc(Br)cc3)cc2)nnc1-c1c[nH]c2ccccc12`: the growth in assay [1] was 90%; in assay [2] it was 84.7%; in assay [3] it was 93.7%; in assay [4], 92.7%; in assay [5] it was 95.4%; in assay [6], 86.4%. For the same compound, the growth was 82.5% in [7]; 73.5% in assay [8]; 102% in [9]; 109% in [10]; 91.6% in assay [11]; 66.8% in assay [12]. The growth was 91% in assay [13]; 86.2% in [14]; 70.7% in assay [15]; 90.2% in [16]; 88.2% in assay [17]; 107% in assay [18].
